# Laboratory results published in PubChem BioAssay (EPA / NIEHS).
# Active and inactive are the calls of the source. How the source made its calls: active means hit-call score of the fitted dose curve at least 0.9, where 1 is the maximum; inactive means score below 0.9.
# Read-out: Macrophage colony-stimulating factor (MCSF), CSF1 (gene 1435)
# Experiment: BSK_hDFCGF_MCSF: BioMAP Diversity Plus: hDFCGF Assay for Macrophage colony-stimulating factor (MCSF) Biomarker Activity (AID 2283060)
# Conditions: primary human foreskin fibroblasts; actives raise or lower the signal
# Protocol: BSK_hDFCGF is a cell-based, multiplexed-readout assay that uses foreskin fibroblast, a human skin primary cell, with measurements taken at 24 hours after chemical dosing in a 96-well plate.BSK_hDFCGF_MCSF is an assay component measured in the BSK_hDFCGF assay. It measures M-CSF antibody related to regulation of gene expression using ELISA technology.Data from the assay component BSK_hDFCGF_MCSF was analyzed into 1 assay endpoint. This assay endpoint, BSK_hDFCGF_MCSF, was analyzed with bidirectional fitting relative to DMSO as the negative control and baseline of activity. Using a type of binding reporter, gain or loss-of-signal activity can be used to understand changes in the signaling as they relate to the gene CSF1. Furthermore, this assay endpoint can be referred to as a primary readout, because this assay has produced multiple assay endpoints where this one serves a signaling function. To generalize the intended target to other relatable targets, this assay endpoint is annotated to the cytokine intended target family, where the subfamily is colony stimulating factor.
# The levels of cell surface (or secreted, indicated by the prefix "s") biomarker endpoints were measured by ELISA. Overt cytotoxicity to cells in confluent adherent cultures (all systems other than the BT system) was assessed by measuring total protein levels using sulforhodamine B (SRB) staining in parallel cultures at the time of biomarker measurements, indicated as SRB endpoints. For proliferation assays for adherent cell types, individual cell types are cultured at sub-confluence and relative cell numbers quantified by SRB staining at time points optimized for each system (48 h: 3C and CASM3C systems; 72 h: BT and HDF3CGF systems; 96 h: SAg system). SRB was performed by staining cells with 0.1% SRB after fixation with 10% TCA and reading wells at 560 nm.Viability and proliferation of PBMC (T cells) was quantified by Alamar Blue reduction for the SAg and BT systems. For PBMC viability (referred to as PBMC Cytotoxicity within the assay endpoint names), cells were plated (75,000/well in a 96-well plate) and then chemical samples added for 1 h before addition of activators, SEB and TSST-1 (20 ng/mL final concentration each). Cells were incubated for 90 h. Then, Alamar Blue (20 uL/well) (Invitrogen, Cat DAL1100) was added for 6 h, and the plates were read with a fluorescence microplate reader at 546/580 nm (excitation/emission). For PBMC proliferation, cells were plated and activated as above but incubated for only 16 h prior to addition of Alamar Blue. Plates were read after 6 h.
SMILES,outcome,AC50
O=C(NS(=O)(=O)/C=C/c1cccs1)c1ccc(F)cc1Br,inactive,
CC(C)(C)c1ccccc1,inactive,
CCCCC(CC)COP(=O)(OCC(CC)CCCC)OCC(CC)CCCC (stereo not given),inactive,
NC=O,inactive,
S=c1[nH]c2ccccc2s1,inactive,
OCC(CO)n1cnc(-c2ccc(F)cc2)c1-c1ccnc(Oc2ccccc2)n1,,0.148 µM (active)
C/C=C/c1ccc(OC)cc1,inactive,
CC(C)c1cccc(C(C)C)c1NC(=O)NS(=O)(=O)c1cc(C(C)(C)O)co1,inactive,
CN(C)C(=O)NC1(c2ccccc2)CCN(CCC[C@]2(c3ccc(Cl)c(Cl)c3)CCCN(C(=O)c3ccccc3)C2)CC1,inactive,
Cc1ccc(-c2cc(C(F)(F)F)nn2-c2ccc(S(N)(=O)=O)cc2)cc1,inactive,
CCCCCCCCCC[N+](C)(C)[O-],inactive,
Oc1ccc(O)cc1,,11.6 µM (active)
c1ccc2occc2c1,inactive,
O=C1CCCCC1,inactive,
CC(C)NCC(O)c1ccc(O)c(O)c1 (stereo not given),inactive,
CC1(C)C(=O)NC(=O)N1CO,inactive,
O=C1NC(=O)C(c2ccccc2)(c2ccccc2)N1,inactive,
COC(=O)CCCC(=O)OC,inactive,
Nc1nc(=S)c2[nH]cnc2[nH]1,inactive,
O=Cc1ccccc1C=O,inactive,

SMILES,outcome,AC50
NC1CCCCC1,inactive,
C#CC(O)C(CC)CCCC (stereo not given),inactive,
C/C=C/C=C/C(=O)O,inactive,
Cc1cc(SC2=C(O)C[C@@](CCc3ccc(N)cc3)(C(C)C)OC2=O)c(C(C)(C)C)cc1CO,inactive,
CC(C)c1cccc(C(C)C)c1,inactive,
O=C1O[C@H]([C@H](O)CO)C(O)=C1O,inactive,
CCOCCOCCO,inactive,
O=C(O)CN(CC(=O)O)CC(=O)O,inactive,
Cc1ccc(C(C)(C)C)c(O)c1,inactive,
Nc1nc(Cl)nc2c1ncn2[C@H]1C[C@H](O)[C@@H](CO)O1,,1.01 µM (active)
NCCOCCOCCN,inactive,
CN(C)CCCN(C)CCCN(C)C,inactive,
CCCCC(CC)CO (stereo not given),inactive,
O=[Si]=O,inactive,
Cc1occc(=O)c1O,inactive,
COC(=O)[C@H]1[C@H]2C[C@@H]3c4[nH]c5cc(OC)ccc5c4CCN3C[C@H]2C[C@@H](OC(=O)c2cc(OC)c(OC)c(OC)c2)[C@@H]1OC,inactive,
Cc1cn([C@H]2C=C[C@@H](CO)O2)c(=O)[nH]c1=O,inactive,
CCCCCCCCCCCCCCOS(=O)(=O)O,,9.53 µM (active)
CC(=O)CC(c1ccccc1)c1c(O)c2ccccc2oc1=O (stereo not given),inactive,
O=C(O)CC(O)(CC(=O)O)C(=O)O,inactive,
